From PubChem BioAssay
D2 PAM-1: positive allosteric modulators of human D2 dopamine receptor; AID 485347; P14416; 0.34% of 340,000 active; potentiation, % at 10 µM; HEK293 T-REx D2, calcium flux, EC20 dopamine potentiation;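 active = potentiation over 3 SD above the plate norm, cut at about 30% in these data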; also: 0% is about no effect
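Cells plated with tetracycline inducer and held overnight at 30 C; calcium dye loaded 30–90 min at room temperature; baseline taken, compound added and read 180 s; EC20 dopamine then added and read 180 s.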
D2 ag-1: human D2 receptor agonism in beta-arrestin assay | 0.084% of 360,000 active | DiscoveRx PathHunter D2 beta-arrestin, luminescence, 90 min; 100% = 57 uM dopamine signal | activation, % (no concentration beside the values) | P14416; in the data active = activation above about 40%; inconclusive = between about 15% and that limit
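DiscoveRx PathHunter D2 beta-arrestin cells (2,100/well) attached overnight, then compound-stimulated 90 min at 37 C in HBSS/10 mM HEPES/0.1% Tween-20 buffer; beta-galactosidase complementation read by luminescence after 1 h at ambient temperature. Dopamine 57 uM final (EC100) as control.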
D2 antagonist: antagonists of human D2 dopamine receptor; P14416; HEK293 TREx D2 cells, calcium flux, dopamine EC80; inhibition, % at 10 µM; 2% of 340,000 active; AID 485344; in the data active = inhibition above about 30%; inactive = below that, where a call was filed; also: 0% is about no effect
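Cells plated overnight at 30 C with tetracycline; no-wash calcium dye, 30–90 min RT; 10 s baseline; compound pinned; 180 s read; EC80 dopamine added; another 180 s read.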
D2 ag-2: activates the human D2 dopamine receptor; P14416; HEK293 T-REx D2 cells, calcium flux agonist mode; activation, % at 2 µM; 0.53% of 340,000 active;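 active = activation over 3 SD above normal in the single-dose calcium agonist read, cut at about 30% in these data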; also: 0% is about no effect
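Tetracycline-induced HEK293 T-REx cells with force-coupled D2 receptor, plated overnight at 30 C, loaded with no-wash calcium dye. After a 10 s baseline, compound was pin-added and calcium flux read kinetically for 180 s; calcium rises flagged agonists.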
D2 PAM-2: potentiates the human D2 dopamine receptor allosterically. P14416. DiscoveRx D2 beta-arrestin cells, luminescence, 90 min; 100% = 57 uM dopamine signal. potentiation, % (test concentration not listed). 0.23% of 360,000 active; in the data active = potentiation above about 50%; inconclusive = mostly about 30% to 49%
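PathHunter beta-arrestin assay in DiscoveRx D2 cells. Compounds were added with an EC20 of dopamine (50 nM final) for 90 min at 37 deg C. Luminescence was read 1 h after detection reagent, with 57 uM dopamine as the EC100 control.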
D3 ag: activates human D3 dopamine receptor beta-arrestin recruitment | Potency, µM (highest dose often 76.9 µM), without a hit: at the top dose activation, actives largely listed as activators | shares compounds with D2 ag-2 | DiscoveRx D3 beta-arrestin cells, luminescence, 90 min | 4% of 2,300 active | AID 720506;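 also: potency is read from the fitted curve at half-maximal effect; 100% = dopamine control response; nearly all actives have a fitted effect of over 70% in size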
Target sequence (P35462 whole entry, looked up): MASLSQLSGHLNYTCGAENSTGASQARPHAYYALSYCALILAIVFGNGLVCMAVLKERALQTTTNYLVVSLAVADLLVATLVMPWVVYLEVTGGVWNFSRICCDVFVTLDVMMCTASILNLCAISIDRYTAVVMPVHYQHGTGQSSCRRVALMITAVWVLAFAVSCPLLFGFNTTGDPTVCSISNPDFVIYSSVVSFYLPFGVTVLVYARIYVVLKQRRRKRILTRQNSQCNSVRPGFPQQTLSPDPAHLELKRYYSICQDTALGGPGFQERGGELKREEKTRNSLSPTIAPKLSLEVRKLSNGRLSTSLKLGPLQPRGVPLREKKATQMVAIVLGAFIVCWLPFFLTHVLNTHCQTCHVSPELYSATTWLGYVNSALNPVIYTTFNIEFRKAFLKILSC
D2 ag-3: D2 receptor agonism, beta-arrestin counterscreen. shares compounds with D2 ag-2. DiscoveRx PathHunter D2 beta-arrestin, luminescence, 90 min; response scale: percent relative to full dopamine signal. Potency, µM (doses to about 76.9 µM), without a hit: at the highest dose activation, actives largely listed as activators. 5.9% of 2,300 active; also: potency is read from the fitted curve at half-maximal effect; % of control where 0% means no effect; nearly all actives have a fitted effect of over 70% in size
Numbers without * were called inactive; ? = inconclusive; nt = no result shown. An excerpt weighted towards active compounds, which were near 2.4% of everything screened. Unless noted, calls follow the shape of the dose curve; as a rule, active = well fitted activation curve with a large enough effect; inconclusive = small, poorly fitted or top-dose-only effect; inactive = flat fitted curve, though single readings scatter.

SMILES | D2 PAM-1 | D2 ag-1 | D2 antagonist | D2 ag-2 | D2 PAM-2 | D3 ag | D2 ag-3
CSc1nn(Cc2ccc(Br)cc2)c(N(C(C)=O)C(C)=O)c1S(=O)(=O)c1ccccc1 | -2 | nt | nt | 1 | nt | nt | nt
COc1ccccc1N1CCN(C(CNS(=O)(=O)c2ccccc2)c2ccccc2)CC1 (stereo not given) | -15 | -1 | 20 | 7 | -33 | -7% | -1%
Cc1ccc(C)c(S(=O)(=O)N2CCN(C(=O)c3cc(S(=O)(=O)NCc4ccccc4)ccc3C)CC2)c1 | 3 | 0 | 2 | 1 | -5 | nt | nt
O=c1c2ccccc2[nH]c(=S)n1CCCN1CCN(c2ccccc2F)CC1 | -29 | ? | 81* | 71* | -12 | 14% | 26%
Cc1ccc(S(N)(=O)=O)c(C)c1N1CCCC1=O | 30* | -7 | -5 | 0 | -4 | nt | nt
COc1ccc(NC(=O)Cc2ccccc2)cc1 | 10 | -4 | -10 | 1 | -4 | nt | nt
COC(CNC(=O)Cn1nc(Cc2ccncc2)c2ccccc2c1=O)OC | 2 | 2 | -13 | 0 | -12 | -1% | 4%
CC(=O)N(Cc1ccco1)C1(C(=O)NC2CCCCC2)CCCCC1 | nt | -3 | nt | nt | -6 | nt | nt
COc1ccc(NC(=O)c2cc(S(=O)(=O)N3CCCCCC3)cn2C)c(OC)c1 | 5 | nt | nt | -1 | nt | nt | nt
CN(Cc1ccccc1)C(=O)C1CCN(S(=O)(=O)Cc2ccccc2)CC1 | -3 | nt | nt | 1 | nt | nt | nt
CCCN1CCC2(CC1)C(C#N)=C(N)Oc1c2sc2nc(C)cc(C)c12 | -21 | 11 | 96* | 78* | -3 | 22% | -2%
O=[N+]([O-])c1ccc(OCC(O)CN2CCN(c3ccccc3F)CC2)cc1 (stereo not given) | -26 | ? | 91* | 79* | -15 | ? | ?
CCOP(=O)(OCC)/C(=N/OC(=O)c1cccc([N+](=O)[O-])c1)C(N)=O | -6 | -3 | 3 | -1 | -2 | nt | nt
COc1ccc(/C(O)=C/c2nc3ccc(C(=O)NCCc4cccc(C)c4)cc3[nH]c2=O)cc1OC | 4 | 4 | -12 | 18 | -3 | -18% | ?
Nc1cnccc1Oc1cccc(C(F)(F)F)c1 | nt | -4 | nt | nt | -9 | nt | nt
COc1ccccc1NC(=O)c1cc2c([nH]c1=O)CC(C)(C)CC2=O | nt | nt | nt | 0 | nt | nt | nt
CCCC12CN3CC(CCC)(CN(C1)C3c1c(C)[nH]c(=O)[nH]c1=O)C2=O (stereo not given) | 1 | nt | nt | -1 | nt | nt | nt
COc1ccc(NC(=S)N2CCN(c3ccccn3)CC2)cc1OC | -13 | 2 | 2 | 49* | 0 | -5% | -3%
COC(=O)c1ccc(NC(=O)CN2CCN(c3ccccc3)CC2)cc1 | -22 | ? | 95* | 71* | 13 | -3% | ?
O=C(c1cccc2ccccc12)C1CCCN(C(=O)CCc2cnccn2)C1 (stereo not given) | 0 | 3 | 0 | 1 | -4 | nt | nt
Cc1ccc(C)c(N(CC(=O)NC2CCCC2)C(=O)CCC(=O)Nc2cc(C)on2)c1 | -24 | 0 | 36* | 0 | -1 | nt | nt
CC1=NN(Cc2ccccc2)C(=O)/C1=C\c1ccc(N(C)C)cc1 | -6 | -2 | -5 | -1 | 0 | nt | nt
Cc1[nH]nc2c1C(c1cccs1)C1=C(CC(C)(C)CC1=O)N2 (stereo not given) | -6 | -2 | 30* | 36* | 3 | -1% | -4%
Cn1c(SCC(=O)c2ccc3c(c2)NC(=O)CO3)nc2ccccc21 | 3 | 5 | -13 | 2 | -5 | nt | nt
Cc1cccc(C)c1N(CC(=O)N1CCOCC1)S(C)(=O)=O | -3 | -3 | -2 | 0 | -16 | nt | nt
Nc1cc(N)cc(-c2nc3ccccc3[nH]2)c1 | 3 | 6 | 27 | -1 | 53* | nt | nt
O=C(c1ccccc1)N1CCN(CC#Cc2ccccc2)CC1 | -9 | 3 | nt | nt | -7 | ? | 6%
Cc1coc2cc3oc(=O)c(CCC(=O)N4C[C@H]5C[C@@H](C4)c4cccc(=O)n4C5)c(C)c3cc12 | 8 | -4 | 2 | 4 | -31 | nt | nt
OC(CNCCc1ccccc1)COc1ccc(OCC(O)CNCCc2ccccc2)cc1 (stereo not given) | nt | 4 | nt | nt | -8 | 11% | 10%
